The nature of assay [1]: qHTS assay to identify small molecule antagonists of the androgen receptor (AR) signaling pathway using the MDA cell line in the presence of 0.5 nM R1881 - cell viability counter screen (AID 1259242). Further: nearly all actives have a fitted effect of over 45% in size. The essentials: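 qHTS format. MDA-kb2 (MMTV-luc, AR/GR responsive) + cpd + 0.5 nM R1881 final, 16 hr 37C/0% CO2 → CellTiter-Fluor 30 min → fluorescence intensity.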
Background: qHTS replaces the single test concentration by a dilution series.

Assay [2] addresses Androgen receptor (Homo sapiens) (UniProt P10275). Kind of assay: qHTS assay to identify small molecule antagonists of the androgen receptor (AR) signaling pathway using the MDA cell line in the presence of 0.5 nM R1881 (AID 1259243). Further: nearly all actives have a fitted effect of over 50% in size. Further: potency means the concentration at half of the fitted maximal effect. The essentials:
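Antagonist mode quantitative HTS in MDA-kb2 MMTV-luciferase cells, agonist R1881 at 0.5 nM final, 16 hr exposure at 37C and 0% CO2, luminescent detection.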

A short description of assay [3]: qHTS assay to identify small molecule HDAC inhibitors (AID 1259364).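 Further: wild-type HCT-116 cells with endogenous class I/II HDAC activity; top concentration of the series differs between compounds; nearly all actives have a fitted effect of over 45% in size.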 The essentials:
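Quantitative high-throughput format: overnight-seeded HCT-116 cells got compounds for 2 hr at 37C; HDAC-Glo I/II reagent added, 30 min RT, luminescence measured.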

Assay [4] in a line: qHTS assay to identify small molecule HDAC inhibitors - cell viability counter screen (AID 1259365). Further: series mostly up to about 92 µM; nearly all actives have a fitted effect of over 50% in size. The essentials:
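Cytotoxicity was gauged in wild-type HCT-116 cells after a brief 2hr treatment with DMSO-dissolved compounds at 37C and 5% CO2, using CellTiter-Glo luminescence developed for 30min at room temperature.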

Assay [5] in a line: qHTS assay to identify small molecule agonists of the sonic hedgehog signaling (Shh) pathway - cell viability counter screen (AID 1259366). Further: nearly all actives have a fitted effect of over 50% in size. The essentials:
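Stable Gli1-Luc NIH/3T3 clone, 2,000 cells/well. Compound exposure 24hr at 37C. Read-out: CellTiter-Fluor fluorescence.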

Assay [6] is described as follows: qHTS assay to identify small molecule antagonists of the sonic hedgehog signaling (Shh) pathway - cell viability counter screen (AID 1259367). Further: nearly all actives have a fitted effect of over 55% in size. The essentials:
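Conditioned medium drove Shh signaling in 3T3 Gli1-Luc cells exposed to compounds at 37C and 5% CO2. Viability was determined from CellTiter-Fluor fluorescence, with reagent incubated 1 hr after 23 hr of treatment.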

Assay [7] is described as follows: qHTS assay to identify small molecule agonists of the sonic hedgehog signaling (Shh) pathway (AID 1259368; calls by dose curve;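 further: NIH/3T3-derived 3T3Gli1-Luc cells carrying a stable Gli1-driven firefly luciferase reporter; series mostly up to about 92 µM; nearly all actives have a fitted effect of over 15% in size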). The essentials:
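Quantitative high-throughput format using a Gli1-driven firefly luciferase reporter line derived from NIH/3T3 cells. After a 24 hr compound treatment at 37 C and 5% CO2, luminescence reported Gli1 response element activity.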

Assay [8] in a line: qHTS assay to identify small molecule antagonists of the sonic hedgehog signaling (Shh) pathway (AID 1259369; calls by dose curve; further: nearly all actives have a fitted effect of over 45% in size; further: potency means the concentration at half of the fitted maximal effect). The essentials: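 Stable Gli1-Luc reporter NIH/3T3 clone; quantitative HTS in stimulated mode with conditioned medium. Luminescence measured after 24hr compound treatment at 37 C.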
For assay [9], the target named is Estrogen receptor beta (Homo sapiens) (UniProt Q92731). The experiment in a line: qHTS assay to identify small molecule agonists of the estrogen receptor beta (ER-beta) signaling pathway (AID 1259377; active means well fitted activation curve with a large enough effect in the signal ratio in the repeat runs, not every such curve was filed as active; the % refers to the signal ratio). In a few lines:
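Measured by fluorescence intensity from a B/G FRET beta-lactamase substrate (2 h, room temperature) in ER-beta-UAS-bla HEK293T cells treated with DMSO-dissolved compounds for 16 hr at 37C and 5% CO2.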

Assay [10] has the same target. Kind of assay: qHTS assay to identify small molecule antagonists of the estrogen receptor beta (ER-beta) signaling pathway (AID 1259378; active means well fitted inhibition curve with a large enough effect in the signal ratio in the repeat runs, not every such curve was filed as active; the % refers to the signal ratio). The essentials: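 ER-beta-UAS-bla HEK293T (GripTite) cells in 2% charcoal-stripped FBS medium were preincubated 6 hr at 37C, dosed with compound, then stimulated with 1 nM E2 (final) for 16 hr; beta-lactamase reporter read by B/G FRET fluorescence after 2 hr substrate loading.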

Assay [11] can be described thus: qHTS assay to identify small molecule agonists of the androgen receptor (AR) signaling pathway in the presence of an antagonist - cell viability counter screen (AID 1259379).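 Further: MDA-kb2 human breast cancer cells carrying an MMTV luciferase reporter; series mostly up to about 92 µM; nearly all actives have a fitted effect of over 25% in size.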 The essentials:
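Nilutamide-containing (3.0uM final) MDA-kb2 cultures, 3,000 cells/well, were treated with compounds across 15 concentrations. After 16 hr at 37C with no CO2, cell viability was determined by CellTiter-Fluor fluorescence in the luciferase assay wells.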

In assay [12] the target is Androgen receptor (Homo sapiens) (UniProt P10275). Kind of assay: qHTS assay to identify small molecule agonists of the androgen receptor (AR) signaling pathway in the presence of an antagonist (AID 1259381; calls by dose curve; further: nearly all actives have a fitted effect of over 15% in size; further: potency means the concentration at half of the fitted maximal effect). In a few lines: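 Reporter-gene luminescence from MDA-kb2 cells exposed 16hr at 37C (0% CO2) to 15-point compound titrations with 3.0uM final nilutamide as AR antagonist.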
Androgen receptor (Homo sapiens), sequence (P10275 whole entry, looked up): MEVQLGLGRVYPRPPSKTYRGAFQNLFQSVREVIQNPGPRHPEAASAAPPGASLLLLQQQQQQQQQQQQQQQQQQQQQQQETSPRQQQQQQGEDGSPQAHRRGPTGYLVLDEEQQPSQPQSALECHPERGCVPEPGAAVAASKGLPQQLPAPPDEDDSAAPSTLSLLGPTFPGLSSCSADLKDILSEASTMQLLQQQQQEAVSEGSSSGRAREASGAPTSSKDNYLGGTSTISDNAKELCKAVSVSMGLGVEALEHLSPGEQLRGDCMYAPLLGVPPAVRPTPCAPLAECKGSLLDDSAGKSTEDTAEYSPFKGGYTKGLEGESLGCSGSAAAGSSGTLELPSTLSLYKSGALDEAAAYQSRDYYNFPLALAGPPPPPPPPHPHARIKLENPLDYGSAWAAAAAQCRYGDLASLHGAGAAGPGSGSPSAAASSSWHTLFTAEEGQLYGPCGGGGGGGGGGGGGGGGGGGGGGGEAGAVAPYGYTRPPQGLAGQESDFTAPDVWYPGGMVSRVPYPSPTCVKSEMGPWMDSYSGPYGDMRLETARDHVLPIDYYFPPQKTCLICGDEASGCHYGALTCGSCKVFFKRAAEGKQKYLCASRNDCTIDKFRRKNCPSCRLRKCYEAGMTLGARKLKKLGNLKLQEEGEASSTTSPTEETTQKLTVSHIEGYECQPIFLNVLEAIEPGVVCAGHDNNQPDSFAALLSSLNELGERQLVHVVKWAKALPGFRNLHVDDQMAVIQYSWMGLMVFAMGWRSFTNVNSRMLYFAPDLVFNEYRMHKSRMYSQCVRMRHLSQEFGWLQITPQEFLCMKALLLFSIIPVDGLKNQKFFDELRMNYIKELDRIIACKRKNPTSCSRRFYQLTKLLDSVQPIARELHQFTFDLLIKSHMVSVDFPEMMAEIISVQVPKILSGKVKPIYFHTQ

Assay [13] is described as follows: qHTS assay to identify small molecule antagonists of the estrogen receptor beta (ER-beta) signaling pathway - cell viability counter screen (AID 1259382). Further: series mostly up to about 92 µM; nearly all actives have a fitted effect of over 55% in size. The essentials: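 Viability is scored by CellTiter-Glo luminescence (30 min, room temperature) in ER-beta-UAS-bla HEK293T wells already read for reporter fluorescence. Compound exposure lasts 16 hr at 37C alongside 1nM 17-beta-estradiol in charcoal-stripped serum medium.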

Assay [14] can be described thus: qHTS assay to identify small molecule agonists or antagonists of the thyroid stimulating hormone receptor (TSHR) signaling pathway - wild type cell line counter screen (AID 1259384; calls by dose curve). In a few lines: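 Wild-type HEK293 cells were plated 18 h at 37 C/5% CO2, pin-dosed with compound plus Ro20-1724 medium, held 30 min at room temperature, then given cAMP-d2 and anti-cAMP-cryptate; fluorescence was read after 1 h. Fifteen concentrations, triplicate.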

Assay [15] deals with Thyrotropin receptor (Homo sapiens) (UniProt P16473). The experiment in a line: qHTS assay to identify small molecule antagonists of the thyroid stimulating hormone receptor (TSHR) signaling pathway (AID 1259385; calls by dose curve; further: nearly all actives have a fitted effect of over 20% in size). In a few lines: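 TSHR-HEK293 cells were plated and held 18 h at 37C/5% CO2, then given compound plus Ro20-1724 and stimulated with TSH at 1.5 ng/mL final. After 30 min at room temperature, cAMP was detected with cAMP-d2/anti-cAMP-cryptate (1 h) by fluorescence.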
Thyrotropin receptor (Homo sapiens), sequence (P16473 whole entry, looked up): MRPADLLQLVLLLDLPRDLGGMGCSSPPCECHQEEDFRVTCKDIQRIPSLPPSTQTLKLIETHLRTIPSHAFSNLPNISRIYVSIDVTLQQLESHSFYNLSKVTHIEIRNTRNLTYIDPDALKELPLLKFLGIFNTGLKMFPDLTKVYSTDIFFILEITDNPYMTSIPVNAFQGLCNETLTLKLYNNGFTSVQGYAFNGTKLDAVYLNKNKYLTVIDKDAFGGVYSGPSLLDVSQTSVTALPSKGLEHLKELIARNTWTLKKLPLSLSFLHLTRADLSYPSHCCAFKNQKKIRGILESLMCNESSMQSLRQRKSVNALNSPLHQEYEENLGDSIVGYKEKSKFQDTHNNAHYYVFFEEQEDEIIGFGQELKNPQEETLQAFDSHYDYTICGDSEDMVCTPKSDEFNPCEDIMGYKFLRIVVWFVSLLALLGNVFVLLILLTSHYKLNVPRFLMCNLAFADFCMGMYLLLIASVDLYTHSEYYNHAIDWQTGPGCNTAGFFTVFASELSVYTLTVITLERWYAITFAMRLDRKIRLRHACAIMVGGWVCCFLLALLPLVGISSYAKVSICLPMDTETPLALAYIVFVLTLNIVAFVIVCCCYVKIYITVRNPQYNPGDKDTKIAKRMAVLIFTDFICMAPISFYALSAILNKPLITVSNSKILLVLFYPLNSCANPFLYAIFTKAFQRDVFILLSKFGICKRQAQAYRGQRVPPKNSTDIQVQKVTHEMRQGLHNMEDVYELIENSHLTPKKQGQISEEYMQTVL

The target of assay [16] is Estrogen receptor (Homo sapiens) (UniProt P03372). Kind of assay: qHTS assay to identify small molecule antagonists of the estrogen receptor alpha (ER-alpha) signaling pathway using the BG1 cell line in the presence of 0.1 nM 17-beta-estradiol (AID 1259244). Further: nearly all actives have a fitted effect of over 50% in size. In a few lines: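 Reporter is a stably transfected luciferase under four estrogen responsive elements in VM7Luc4E2 cells expressing native full-length ER-alpha; inhibition of 0.1 nM (final) 17beta-estradiol-driven signal over 22 h is read by luminescence.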
Estrogen receptor (Homo sapiens), sequence (P03372 whole entry, looked up): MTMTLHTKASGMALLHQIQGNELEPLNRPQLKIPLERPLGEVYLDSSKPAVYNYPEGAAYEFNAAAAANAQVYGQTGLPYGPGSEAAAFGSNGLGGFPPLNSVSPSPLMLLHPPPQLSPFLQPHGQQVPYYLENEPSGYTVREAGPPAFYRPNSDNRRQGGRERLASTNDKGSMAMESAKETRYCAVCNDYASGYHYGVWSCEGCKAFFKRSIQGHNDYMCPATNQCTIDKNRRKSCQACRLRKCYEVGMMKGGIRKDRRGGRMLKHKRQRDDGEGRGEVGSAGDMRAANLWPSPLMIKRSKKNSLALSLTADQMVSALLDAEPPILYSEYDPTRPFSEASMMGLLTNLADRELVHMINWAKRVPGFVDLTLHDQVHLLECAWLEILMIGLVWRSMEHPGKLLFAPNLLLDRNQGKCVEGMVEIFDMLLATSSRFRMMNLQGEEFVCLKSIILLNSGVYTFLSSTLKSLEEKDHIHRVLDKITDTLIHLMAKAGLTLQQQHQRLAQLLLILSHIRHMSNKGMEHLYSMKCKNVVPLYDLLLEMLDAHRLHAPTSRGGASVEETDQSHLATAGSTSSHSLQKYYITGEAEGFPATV

Assay [17] can be described thus: qHTS assay to identify small molecule phospholipidosis (PLD) inducers (AID 1259344; active means well fitted curve in the direction sought with a large enough effect; an effect the other way counts as inactive or inconclusive). The essentials: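 After 4 h attachment on collagen I, HepG2 cells were dosed with compound alongside LipidTOX Red, kept 24 h at 37 C, fixed, and imaged for lamellar phospholipid pits.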
Assay [18] in a line: qHTS assay to identify small molecule agonists of the estrogen receptor beta (ER-beta) signaling pathway - cell viability counter screen (AID 1259380). Further: nearly all actives have a fitted effect of over 30% in size. In a few lines:
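Steps: plate ER-beta-UAS-bla HEK293T cells, rest 6 hr; add compounds in DMSO; incubate 16 hr at 37C, 5% CO2; add FRET substrate 2 hr; add CellTiter-Glo, wait 30 min at room temperature; read luminescence.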

Assay [19] deals with Estrogen receptor (Homo sapiens) (UniProt P03372). The experiment in a line: qHTS assay to identify small molecule agonists of the estrogen receptor alpha (ER-alpha) signaling pathway in the presence of an antagonist (AID 1259383; calls by dose curve; further: nearly all actives have a fitted effect of over 15% in size; further: potency means the concentration at half of the fitted maximal effect; on activation: top concentration of the series differs between compounds). In a few lines: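 Readout was ERE-driven luciferase luminescence in VM7Luc4E2 cells, which express full-length ER-alpha endogenously. Compounds were tested at 15 concentrations for 22hr alongside 10.0nM ICI-182,780 (final concentration).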

Assay [20] in a line: qHTS assay to identify small molecule agonists of the estrogen receptor alpha (ER-alpha) signaling pathway in the presence of an antagonist - cell viability counter screen (AID 1259386).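 Further: series mostly up to about 92 µM; cells exposed to compounds for 22 h at 37 °C before the viability read; nearly all actives have a fitted effect of over 30% in size.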 The essentials: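 In this counter screen, compound effects on VM7Luc4E2 viability were tested in the presence of the antagonist ICI-182,780 at 10.0nM final. Compounds were dosed at 15 concentrations, exposure lasted 22hr, and the CellTiter-Fluor signal was read.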

Each structure is given as a SMILES string. A number with no mark means an inactive call. Records with an inconclusive call do not appear. Active and inactive are the calls of the source. Unless noted, the call rests on the fitted dose curve; in most records, active means well fitted curve in the direction sought with a large enough effect in the repeat runs; inconclusive means weak or mixed curves; inactive means no such curve, though single readings can be large; an effect the other way counts as inactive or inconclusive.

Estrogen receptor beta (Homo sapiens), sequence (Q92731 whole entry, looked up): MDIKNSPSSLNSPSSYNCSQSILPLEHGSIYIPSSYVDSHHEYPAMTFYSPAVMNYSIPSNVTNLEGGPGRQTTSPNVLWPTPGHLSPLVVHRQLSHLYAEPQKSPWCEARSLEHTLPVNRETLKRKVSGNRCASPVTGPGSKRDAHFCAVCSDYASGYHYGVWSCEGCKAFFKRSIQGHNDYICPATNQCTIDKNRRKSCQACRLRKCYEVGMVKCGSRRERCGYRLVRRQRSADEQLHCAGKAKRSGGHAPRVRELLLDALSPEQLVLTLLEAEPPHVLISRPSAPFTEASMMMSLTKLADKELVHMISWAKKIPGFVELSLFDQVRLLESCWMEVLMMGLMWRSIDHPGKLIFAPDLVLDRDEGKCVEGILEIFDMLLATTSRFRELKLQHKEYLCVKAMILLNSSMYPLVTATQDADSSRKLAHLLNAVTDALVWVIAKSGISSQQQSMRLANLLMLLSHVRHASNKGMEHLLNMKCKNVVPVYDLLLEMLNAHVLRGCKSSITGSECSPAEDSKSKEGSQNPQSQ

Take `CCC(C)(C)c1cc(-n2nc3ccccc3n2)c(O)c(C(C)(C)CC)c1`: the result in [1], in [4], in assay [7] and in assay [9] was inactive. Moreover, the Potency in assay [2] is 39.2 µM (active). The Potency result in [3], in [5], in assay [6], in [8], in assay [10] and in assay [11] was “inactive” each time. Besides, the Potency entry in assay [12], in assay [13], in assay [14] and in assay [15] was “inactive” in each case.

In the case of `CCN(CC)C(C)C(=O)c1ccccc1` (stereo not drawn), the result in [1], in assay [17], in [4] and in [7] was inactive. Also, the Potency result in assay [2], in assay [16], in [3], in assay [5], in [6] and in assay [8] was “inactive” throughout. The Potency entry in [11], in assay [18], in assay [12], in assay [13], in assay [19] and in [14] was “inactive” in each case. Also, the Potency entry in [15] and in assay [20] was “inactive” each time.

With `CC1(C)COP(Oc2ccccc2)OC1`, the outcome in assay [1], in assay [4] and in [7] was inactive. Moreover, the Potency result in assay [2], in [3], in assay [5], in assay [6], in [8] and in assay [11] was “inactive” each time. The Potency result in assay [18], in [12], in assay [13], in [14], in assay [15] and in assay [20] was “inactive” in each case.

Turning to `C#C[C@]1(O)C=C[C@H]2[C@@H]3CCC4=CC(=O)CC[C@@H]4[C@H]3CC[C@@]21CC`, the result in assay [1], in assay [17], in assay [4], in assay [7] and in assay [9] was inactive. Besides, the Potency result in assay [2], in [16], in assay [3], in [5], in [6] and in assay [11] was “inactive” in each case. The Potency entry in assay [13], in [14] and in assay [15] was “inactive” each time. For the same compound, the Potency in assay [8] is 15 µM (active); in [12], 0.133 µM (active); in [19], 3.35 µM (active).

In the case of `N#CC(Cl)(Cl)Cl`, the outcome in assay [1], in assay [4], in assay [7] and in assay [9] was inactive. In addition, the Potency result in [2], in assay [16], in assay [3], in [5], in assay [8] and in assay [10] was “inactive” in each case. Moreover, the Potency entry in [11], in assay [18], in assay [12], in [13] and in assay [19] was “inactive” throughout.

`Cc1nc(N)nc(N)n1`: the outcome in assay [1], in [4] and in assay [7] was inactive. For the same compound, the Potency result in assay [2], in assay [16], in [3], in [5], in assay [6] and in assay [8] was “inactive” each time. In addition, the Potency entry in assay [11], in [18], in [13], in [19], in assay [14] and in assay [20] was “inactive” throughout.

In the case of `CC(C(=O)c1ccccc1)N(C)C` (stereo not drawn), the result in [1], in assay [4] and in [7] was inactive. Further, the Potency result in [2], in [16], in assay [3], in assay [5], in [6] and in assay [10] was “inactive” in each case. The Potency entry in assay [11], in assay [12], in assay [13], in [19], in [14] and in assay [15] was “inactive” in each case. In addition, the Potency result in assay [20] is “inactive”.

Consider `Clc1ccccc1N1CCNCC1`, for which the result in assay [1], in assay [4], in [7] and in assay [9] was inactive. The Potency result in assay [2], in assay [16], in [5], in assay [6], in [8] and in [10] was “inactive” each time. Moreover, the Potency entry in [11], in [12], in [13], in [19], in [14] and in [15] was “inactive” in each case. For the same compound, in assay [20], the Potency result was “inactive”.

Source of the values: PubChem BioAssay (Tox21).
